D2 ag-1 – D2 dopamine receptor (human) agonism; P14416; HEK293 T-REx D2 cells, calcium flux agonist mode; activation, % at 2 µM; actives 0.53% (n = 340,000); AID 485358;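 active means activation over 3 SD above normal in the single-dose calcium agonist read, cut at about 30% in these data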; further: 0% is about no effect
Target sequence (P14416 whole entry, looked up): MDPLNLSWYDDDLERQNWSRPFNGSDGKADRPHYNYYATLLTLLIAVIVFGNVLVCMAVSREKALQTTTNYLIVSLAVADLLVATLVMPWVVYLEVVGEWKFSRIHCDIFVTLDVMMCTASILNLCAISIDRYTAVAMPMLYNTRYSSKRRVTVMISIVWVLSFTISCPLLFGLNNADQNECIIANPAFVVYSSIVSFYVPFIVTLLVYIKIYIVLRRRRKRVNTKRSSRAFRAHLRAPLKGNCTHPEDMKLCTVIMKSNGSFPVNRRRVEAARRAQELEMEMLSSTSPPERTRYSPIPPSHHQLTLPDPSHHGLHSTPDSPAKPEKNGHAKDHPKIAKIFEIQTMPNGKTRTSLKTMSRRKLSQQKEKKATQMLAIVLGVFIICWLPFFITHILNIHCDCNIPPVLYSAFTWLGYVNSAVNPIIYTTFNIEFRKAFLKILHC
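Tetracycline-induced HEK293 T-REx cells with force-coupled D2 receptor, plated overnight at 30 C, loaded with no-wash calcium dye. After a 10 s baseline, compound was pin-added and calcium flux read kinetically for 180 s; calcium rises flagged agonists.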
D2 ag-2 – activates the human D2 dopamine receptor. P14416. DiscoveRx PathHunter D2 beta-arrestin, luminescence, 90 min; 100% = 57 uM dopamine signal. activation, % (concentration not given with the values). actives 0.084% (n = 360,000). AID 624465; in the data active means activation above about 40%; inconclusive means between about 15% and that limit
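Agonist mode: compounds alone added to overnight-plated D2 PathHunter cells for 90 min at 37 C, with 57 uM final dopamine (EC100) defining full response. Beta-arrestin recruitment detected by chemiluminescent reagent, read after 1 h at ambient temperature.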
D2 PAM-1 – human D2 receptor positive allosteric modulation | P14416 | DiscoveRx D2 beta-arrestin cells, luminescence, 90 min; 100% = 57 uM dopamine signal | potentiation, % (concentration not given with the values) | actives 0.23% (n = 360,000); in the data active means potentiation above about 50%; inconclusive means mostly about 30% to 49%
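PathHunter D2 cells, attached overnight at 37 deg C, received compound in DMSO plus dopamine at EC20 (50 nM final) for 90 min at 37 deg C. Beta-arrestin recruitment was read as luminescence after 1 h with detection reagent at ambient temperature.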
D2 PAM-2 – positively modulates the human D2 dopamine receptor allosterically. P14416. HEK293 T-REx D2, calcium flux, EC20 dopamine potentiation. potentiation, % at 10 µM. actives 0.34% (n = 340,000);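 active means potentiation over 3 SD above the plate norm, cut at about 30% in these data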; further: 0% is about no effect
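Potentiation of an EC20 dopamine calcium response measured kinetically over 180 s, after a preceding 180 s compound-only read flagging agonists. Cells: inducible Hek293 Trex D2 line, 4000/well, cultured overnight at 30 C before dye loading.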
D2 antag – antagonizes the human D2 dopamine receptor | HEK293 TREx D2 cells, calcium flux, dopamine EC80 | actives 2% (n = 340,000) | inhibition, % at 10 µM | AID 485344; in the data active means inhibition above about 30%; inactive means below that, where a call was filed; further: 0% is about no effect
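Dopamine at EC80 is the agonist stimulus; test compounds precede it by 180 s. Calcium flux read kinetically in a force-coupled, inducible HEK293 T-REx D2 cell line.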
* marks the source's active call; other numbers are inactive results; u = inconclusive; x = no result given. Most compounds without a hit are left out; they make up all but 2.4% or so of the library.

SMILES	D2 ag-1	D2 ag-2	D2 PAM-1	D2 PAM-2	D2 antag
CCCCOC(=O)/C(=C/C=C/c1ccccc1)NC(=O)c1ccccc1	0	0	-9	x	11
Cc1ccccc1OCC(=O)Nc1ccccc1-c1ccccc1NC(=O)COc1ccccc1C	0	-4	-20	-3	-1
COc1ccc(CNc2nc3c(-c4ccc(C)cc4)nnn3c3ccccc23)cc1	2	x	x	-17	x
CCOc1ccc(NC(=O)c2cc(OC)nc3ccccc23)cc1	-1	-4	-11	-3	57*
C/C(=N\NC(=S)Nc1cc(S(=O)(=O)N2CCOCC2)ccc1Cl)c1ccc(N2CCOCC2)cc1	1	5	-9	11	35*
CCNC(=O)CC1C(=O)N(c2ccc(C)cc2)C(=O)N1Cc1ccc(C)cc1 (stereo unspecified)	-1	x	x	3	x
N#CC(C#N)=C1C=C2C=C(N3CCCCCC3)CCC2CC1 (stereo unspecified)	154*	u	10	-19	83*
O=C(c1ccc2c(c1)CCN2S(=O)(=O)c1ccc(Cl)cc1)N1CCN(c2ccccc2)CC1	0	x	x	-7	x
CN(C)CCNC(=O)c1ccc(-n2c(-c3ccccc3)cc3c2CCCC3)cc1	0	x	x	-5	x
CC(=O)N1CCN(C(=O)c2cccc(S(=O)(=O)Nc3c(C)n(C)n(-c4ccccc4)c3=O)c2)CC1	0	1	-14	-5	51*
COc1ccc(CC(=O)Nc2cccc(-c3nnc(-c4ccc(C)cc4)o3)c2)cc1OC	1	u	19	6	-18
Cc1ccc([N+](=O)[O-])c(OCCCN2CCCCCC2)c1	0	-4	-18	-27	71*
COc1ccc(C2C(O)C(c3c[nH]c4ccccc34)=NN2C(=O)CCl)cc1 (stereo unspecified)	0	-4	6	-4	32*
COc1ccc(-c2nnc(NC(=O)c3ccc(F)cc3)o2)cc1	-1	-6	1	-13	34*
O=c1[nH]c2ccccc2nc1/C=C(\O)c1cccs1	65*	-2	-7	-2	2
Cc1c(CN2CCCCC2)c(O)n(CCCO)c(=O)c1C#N	2	4	10	6	9
COc1ccc(CN2C(=O)N(c3ccc(F)cc3)C(=O)C2CC(=O)Nc2cc(OC)cc(OC)c2)cc1 (stereo unspecified)	0	x	x	7	x
COc1ccc(N2CC(C(=O)N/N=C/c3ccccc3)CC2=O)cc1 (stereo unspecified)	0	-2	-4	1	-6
O=C(c1ccc(F)cc1)N(NC(=O)C(O)(c1ccccc1)c1ccccc1)c1ccccc1	3	4	0	-7	40*
O=C(O)COc1ccc2c3c(c(=O)oc2c1)CCC3	0	-5	-20	2	39*
O=C(/C=C/c1cccc(F)c1)NC1CCN(Cc2ccccc2)CC1	-1	-3	-18	-25	56*
Cn1c(=O)c(NCCc2ccccc2)c2c3c(cccc31)C(=O)c1ccccc1-2	87*	0	-6	-11	72*
COc1ccc(/C=C\c2onc(C)c2S(=O)(=O)N2CCC(C(=O)Nc3cccc(OC)c3)CC2)cc1	2	x	x	-18	x
CCOC(=O)C1(Cc2ccccc2C(F)(F)F)CCN(CCCn2cccn2)CC1	0	-3	-14	-22	48*
CCC(=O)N/C(N)=N/c1nc(C)c2cc(OC)ccc2n1	x	1	-8	x	x
SMILES	D2 ag-1	D2 ag-2	D2 PAM-1	D2 PAM-2	D2 antag
CCCCn1c(=O)c(Cc2ccccc2)c(O)c2ccccc21	0	-4	5	31*	-15
CC(=O)N1CCc2cc(Br)cc(S(=O)(=O)NCc3ccc(Cl)cc3)c21	-1	4	-20	-17	68*
Cc1ccc(C2c3cccn3CCN2S(=O)(=O)c2ccc([N+](=O)[O-])cc2)cc1 (stereo unspecified)	0	x	x	-3	x
COc1ccc(C23CC4CC(CC(C4)C2)C3)cc1C(=O)NCCN(C)C	-1	-6	-62	-15	33*
COc1ccc(CC(=O)Nc2cccc(-c3nnc(-c4ccccc4)o3)c2)cc1OC	0	14	54*	18	6
CC(=O)N(C)c1ccc(OCC(O)Cn2c(C)nc3ccccc32)cc1 (stereo unspecified)	0	-5	-7	31*	22
CCc1ccc(NC(=O)Cn2c(=O)n(CCCCC(=O)NCc3ccc4c(c3)OCO4)c(=O)c3ccccc32)cc1	0	x	x	-7	x
Cc1cccc(N2CCN(c3ccc(C(=O)O)cc3NC(=O)c3cccc(Cl)c3)CC2C)c1 (stereo unspecified)	0	x	x	11	x

Source: PubChem BioAssay
